Source: PubChem BioAssay AID2783 (National Center for Advancing Translational Sciences (NCATS), 2010)
Results filed as inconclusive are left out. The source made the active and inactive calls. The call rests on the fitted dose curve; in most records, active means well fitted inhibition curve with a large enough effect in the polarisation, with a control signal flat (not every such curve was filed as active); inconclusive means small, poorly fitted or top-dose-only effect, or effect the other way, or a change in a side signal; inactive means no such curve, though single readings can be large or run the other way; the % refers to the polarisation.

biological target: Menin (Homo sapiens) (UniProt O00255); experiment: Confirmation of Inhibitors Targeting the Menin-MLL Interaction in MLL Related Leukemias: Competition With Fluorescein Labeled MLL-derived Peptide; settings: Fluorescence polarization, fluorescein-MLL peptide displacement from menin; series mostly up to 100 µM; activity change, negative = inhibition: at the top concentration
Sequence (O00255 whole entry, looked up): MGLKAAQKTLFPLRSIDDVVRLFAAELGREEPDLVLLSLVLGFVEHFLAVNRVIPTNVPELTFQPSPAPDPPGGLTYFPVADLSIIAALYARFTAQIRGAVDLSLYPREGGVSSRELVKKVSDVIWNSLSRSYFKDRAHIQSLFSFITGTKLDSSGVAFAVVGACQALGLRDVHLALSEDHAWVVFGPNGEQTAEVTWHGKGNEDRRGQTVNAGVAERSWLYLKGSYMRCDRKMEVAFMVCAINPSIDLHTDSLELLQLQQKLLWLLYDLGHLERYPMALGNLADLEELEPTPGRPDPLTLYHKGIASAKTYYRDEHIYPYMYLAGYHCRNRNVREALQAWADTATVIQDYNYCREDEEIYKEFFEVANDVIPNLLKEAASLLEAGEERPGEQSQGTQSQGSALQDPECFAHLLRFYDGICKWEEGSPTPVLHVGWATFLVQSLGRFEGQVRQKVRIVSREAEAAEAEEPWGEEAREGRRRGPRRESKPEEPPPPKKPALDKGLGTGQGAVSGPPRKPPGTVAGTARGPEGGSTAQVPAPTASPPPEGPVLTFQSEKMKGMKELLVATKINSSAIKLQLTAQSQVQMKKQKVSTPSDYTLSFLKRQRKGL
On the % scale 0 is the no-effect control and ±100 the full control effect.

SMILES	activity change, negative = inhibition
C[C@@H]1CC[C@@]2(NC1)O[C@H]1C[C@H]3[C@@H]4CC=C5C[C@@H](O)CC[C@]5(C)[C@H]4CC[C@]3(C)[C@H]1[C@@H]2C	-4.43% (inactive)
CC[C@]12C=CCN3CC[C@@]4(c5ccc(OC)cc5N(C)[C@H]4[C@@](O)(C(=O)OC)[C@@H]1OC(C)=O)C32 (stereo not given in full)	-14.9% (inactive)
CCCCCn1c(=O)c(C(=O)Nc2nc(CC(=O)OCC)cs2)c(O)c2ccccc21	-14.2% (inactive)
O=c1oc2ccccc2c(O)c1C(c1ccccn1)c1c(O)c2ccccc2oc1=O	-5.18% (inactive)
COc1ccc(C(O)P(=O)(Oc2ccccc2)Oc2ccccc2)cc1 (stereo not given)	-6.17% [at 288 µM] (inactive)
C[N+](C)(C)CC#CCN1CCCC1=O	-1.22% [at 288 µM] (inactive)
O=C1NC(=O)C(=Cc2ccc3ccccc3c2)C(=O)N1	-8.04% [at 288 µM] (inactive)
O=C(Nc1ccc2ccccc2c1)c1nn(C23CC4CC(CC(C4)C2)C3)cc1Br	-12.5% (inactive)
OC12C3C4CC5C6C4C1C6C(C53)N2CCc1cccc(F)c1 (stereo not given)	-3.88% (inactive)
CCOP(=O)(OCC)C(NC(=O)c1ccccc1C)C(Cl)(Cl)Cl (stereo not given)	3.33% [at 288 µM] (inactive)
CCCCn1c(=O)c(C(=O)Nc2ccsc2C(=O)OC)c(O)c2ccccc21	5.42% (inactive)
Cc1cc(C(=O)NP(=O)(N2CCOCC2)N2CCOCC2)c(C)n1C1CC1	-16% (inactive)
COc1cc(/C=N/n2cnnc2)ccc1OC(=O)N(C)C	-5.61% [at 288 µM] (inactive)
O=C(O)CN1C(=O)CN=C(c2ccccn2)c2cc(Cl)ccc21	0.244% [at 288 µM] (inactive)
CCOC(=O)Cc1csc(NC(=O)c2c(O)c3ccccc3n(CCC(C)C)c2=O)n1	-5.01% (inactive)
